According to the supplement of paper PMC6992640:
± gives the standard deviation of the averaged measurements.

What was measured:
Experiment in all cases: cell viability (% of vehicle); higher = less cytotoxic
Conditions in all cases: 10 µM; 72 h
[1] = tested on: HCI01 (cells of a triple-negative basal-like breast cancer xenograft)
[2] = tested on: HCI03 (cells of an ER-positive luminal breast cancer xenograft)
[3] = tested on: HCI09 (cells of a triple-negative luminal androgen receptor type breast cancer xenograft)
[4] = tested on: HCI11 (cells of an ER-positive luminal breast cancer xenograft)
[5] = tested on: HCI13 (cells of an ER-positive luminal breast cancer xenograft)
[6] = tested on: HCI16 (cells of a triple-negative basal-like breast cancer xenograft)
[7] = tested on: UCD52 (cells of a triple-negative basal-like breast cancer xenograft)
[8] = tested on: WHIM2 (cells of a triple-negative basal-like breast cancer xenograft)
[9] = tested on: WHIM30 (cells of a triple-negative basal-like breast cancer xenograft)
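Also: PDX cells carrying CMV promoter-driven luciferase, viability read as total photon flux per second by IVIS imaging following D-luciferin, vehicle control 0.1% DMSO.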

| SMILES | cell viability [1] | cell viability [2] | cell viability [3] | cell viability [4] | cell viability [5] | cell viability [6] | cell viability [7] | cell viability [8] | cell viability [9] |
| --- | --- | --- | --- | --- | --- | --- | --- | --- | --- |
| Cc1cc(C=CC#N)cc(C)c1Nc1ccnc(Nc2ccc(C#N)cc2)n1 [Rilpivirine] | 122 ± 9.4 | 111 | 96.5 ± 4.4 | 96.3 | 122 ± 0.84 | 83.9 | 85.5 ± 8.7 | 93.7 ± 11 | 110 ± 28 |
| CCNC1(C(N)=O)CCN(c2ncnc3c2nc(-c2ccccc2Cl)n3-c2ccc(Cl)cc2)CC1.Cl | 83 ± 14 | 86 | 39.3 ± 16 | 75 | 81 ± 13 | 92.1 | 63.4 ± 1.6 | 89.6 ± 5.2 | 109 ± 9.3 |
| COc1cnc(NS(=O)(=O)c2ccc(N)cc2)nc1 [Sulfameter] | 97.7 ± 24 | 142 | 86.1 ± 1.6 | 83 | 93.22 ± 0.58 | 113 | 80.9 ± 21 | 92.2 ± 18 | 95.13 ± 0.27 |
| CN(C)c1nc(N(C)C)nc(N(C)C)n1 [Altretamine] | 94.8 ± 11 | 96.7 | 89.6 ± 2.6 | 96.8 | 77.9 ± 3.4 | 108 | 78 ± 4.9 | 115 ± 5.7 | 109.4 ± 0.74 |
| Cc1cc(C)nc(NS(=O)(=O)c2ccc(N)cc2)n1 [Sulfamethazine] | 86 ± 14 | 88.9 | 101 ± 3.9 | 89.6 | 112 ± 6.1 | 114 | 91.9 ± 5.5 | 95.7 ± 21 | 132 ± 1.9 |
| Nc1ccc(O)c(C(=O)O)c1 [Mesalamine] | 110 ± 2.2 | 125 | 116 ± 8.1 | 103 | 130 ± 15 | 125 | 105 ± 2.3 | 92 ± 2.1 | 155 ± 27 |
| COc1ccc(CN(CCN(C)C)c2ccccn2)cc1.O=C(O)/C=C\C(=O)O [Mepyramine maleate] | 93.8 ± 18 | 133 | 88.5 ± 12 | 93.9 | 85.6 ± 8.7 | 107 | 112 ± 8.7 | 94.4 ± 8.4 | 111 ± 6 |
| C=C[C@@H]1C[N@@]2CC[C@H]1C[C@@H]2[C@H](O)c1ccnc2ccc(OC)cc12 [Quinidine] | 89 ± 10 | 135 | 102 ± 20 | 102 | 122 ± 8.8 | 123 | 97.9 ± 2.7 | 101 ± 11 | 101 ± 6.2 |
| Nc1nc(=O)n(C2CSC(CO)O2)cc1F (stereo unspecified) [Emtricitabine] | 105 ± 9.3 | 153 | 104 ± 12 | 107 | 113 ± 11 | 94.6 | 79.81 ± 0.75 | 90 ± 8.8 | 98.1 ± 1.3 |
| c1ccc(-c2ccc(C(c3ccccc3)n3ccnc3)cc2)cc1 (stereo unspecified) [Bifonazole] | 93.4 ± 4.3 | 108 | 74 ± 1.6 | 95.3 | 84.3 ± 22 | 108 | 149 ± 50 | 121 ± 1.4 | 126 ± 20 |
| CC1CCc2cc(F)cc3c(=O)c(C(=O)O)cn1c23 (stereo unspecified) [Flumequine] | 92.8 ± 10 | 156 | 93.1 ± 7.6 | 118 | 117 ± 6.8 | 138 | 107 ± 5.8 | 98.4 ± 4.2 | 135 ± 15 |
| OCCN(CCO)c1nc(N2CCCCC2)c2nc(N(CCO)CCO)nc(N3CCCCC3)c2n1 [Dipyridamole] | 90.2 ± 14 | 116 | 87.4 ± 23 | 105 | 96.2 ± 6.1 | 150 | 89.6 ± 3.4 | 112 ± 34 | 142 ± 12 |
| Nc1ccn(C2CSC(CO)O2)c(=O)n1 (stereo unspecified) [Lamivudine] | 106 ± 17 | 130 | 94.9 ± 7.3 | 107 | 124 ± 7.9 | 95.2 | 87.7 ± 6.8 | 94.3 ± 11 | 84.4 ± 12 |
| CN1CCC(=C2c3ccccc3C=Cc3ccccc32)CC1.Cl [Cyproheptadine hydrochloride] | 91 ± 16 | 115 | 83.3 ± 9 | 95.8 | 89.6 ± 1.1 | 90.1 | 79.8 ± 13 | 81.1 ± 14 | 116 ± 10 |
| Nc1nc(N)c2nc(-c3ccccc3)c(N)nc2n1 [Triamterene] | 105 ± 25 | 148 | 116 ± 17 | 109 | 120 ± 12 | 138 | 123 ± 28 | 94.5 ± 15 | 122 ± 17 |
| CN(C)CCC(c1ccc(Br)cc1)c1ccccn1.O=C(O)C=CC(=O)O (stereo unspecified) [Brompheniramine hydrogen maleate] | 119 ± 19 | 117 | 103 ± 1.9 | 99.5 | 142 ± 4.6 | 118 | 74.9 ± 2.3 | 97.9 ± 3.3 | 113.4 ± 1.1 |
| CN(Cc1cc(Br)cc(Br)c1N)C1CCCCC1.Cl [Bromhexine HCl] | 95.8 ± 14 | 86.3 | 93 ± 6 | 96.3 | 64.9 ± 2.5 | 106 | 73.8 ± 6.8 | 44.5 ± 15 | 108 ± 3.3 |
| Cl.NC1=NCC2c3ccccc3Cc3ccccc3N12 (stereo unspecified) [Epinastine HCl] | 102 ± 1.5 | 94.8 | 82.5 ± 4.8 | 95.5 | 79.4 ± 1.9 | 118 | 79 ± 1.4 | 96.5 ± 8.4 | 89.3 ± 7 |
| CC(=O)O[C@H]1Cc2ccccc2N(C(N)=O)c2ccccc21 [Eslicarbazepine acetate] | 102 ± 12 | 116 | 111 ± 6.7 | 85.7 | 102 ± 11 | 106 | 95.5 ± 1.3 | 102 ± 27 | 94.1 ± 16 |
| COc1ccc2c(c1)c(CC(=O)O)c(C)n2C(=O)c1ccc(Cl)cc1 [Indomethacin] | 106 ± 20 | 88.7 | 96.7 ± 1.1 | 79.2 | 105 ± 4.9 | 92 | 72.4 ± 13 | 92.1 ± 4.3 | 93 ± 5.3 |

| SMILES | cell viability [1] | cell viability [2] | cell viability [3] | cell viability [4] | cell viability [5] | cell viability [6] | cell viability [7] | cell viability [8] | cell viability [9] |
| --- | --- | --- | --- | --- | --- | --- | --- | --- | --- |
| CC(C)NCC(O)c1ccc(NS(C)(=O)=O)cc1.Cl (stereo unspecified) [Sotalol] | 120 ± 11 | 116 | 105 ± 37 | 103 | 103 ± 5.8 | 105 | 85.2 ± 2.1 | 101 ± 13 | 118 ± 17 |
| CCOc1ccc(Cc2cc(C3OC(CO)C(O)C(O)C3O)ccc2Cl)cc1 (stereo unspecified) [Dapagliflozin] | 112 ± 8.7 | 113 | 89.6 ± 9.1 | 110 | 107 ± 18 | 128 | 78.8 ± 4.8 | 84 ± 6.9 | 103 ± 24 |
| Cc1c(NC(=O)c2cccnc2)c(=O)n(-c2ccccc2)n1C [Nifenazone] | 115 ± 12 | 95.9 | 116 ± 42 | 114 | 103 ± 10 | 122 | 96.7 ± 4.5 | 93.9 ± 16 | 128 ± 6 |
| COc1cc(C(C)=O)ccc1OCCCN1CCC(c2noc3cc(F)ccc23)CC1 [Iloperidone] | 153 ± 25 | 101 | 117 ± 19 | 103 | 121 ± 14 | 172 | 88.2 ± 1.8 | 106 ± 6 | 122.82 ± 0.035 |
| COc1ccc(CC2c3cc(OC)c(OC)cc3CC[N+]2(C)CCC(=O)OCCCCCOC(=O)CC[N+]2(C)CCc3cc(OC)c(OC)cc3C2Cc2ccc(OC)c(OC)c2)cc1OC.O=S(=O)([O-])c1ccccc1.O=S(=O)([O-])c1ccccc1 (stereo unspecified) [Cisatracurium Besylate] | 177 ± 73 | 129 | 102 ± 17 | 109 | 80.4 ± 3.9 | 129 | 119 ± 6.3 | 65.1 ± 7.3 | 120 ± 7 |
| C[N+]1(C)[C@@H]2C[C@@H](OC(=O)C(O)(c3cccs3)c3cccs3)C[C@H]1[C@@H]1O[C@@H]12.[Br-] [Tiotropium Bromide] | 124 ± 17 | 116 | 106 ± 18 | 102 | 116 ± 12 | 103 | 88.9 ± 4.2 | 94.7 ± 18 | 125 ± 12 |
| NC(=O)c1cn(Cc2c(F)cccc2F)nn1 [Rufinamide] | 93.3 ± 16 | 137 | 106 ± 14 | 99.1 | 103 ± 10 | 106 | 96.9 ± 3.1 | 93.3 ± 18 | 124 ± 1.8 |
| O=C1C(=O)c2ccccc2C(O)=C1C1CCC(c2ccc(Cl)cc2)CC1 (stereo unspecified) [Atovaquone] | 81.6 ± 34 | 82.3 | 27.7 ± 4.7 | 54.9 | 50 ± 1.9 | 116 | 78.9 ± 15 | 99.7 ± 8.7 | 72.4 ± 1.9 |
| NC(CO)(CO)CO [Trometamol] | 86.3 ± 6.3 | 114 | 94.9 ± 21 | 91.5 | 58.4 ± 13 | 104 | 86 ± 7 | 99.2 ± 16 | 113 ± 12 |
| C=CCNC(N)=S [Allylthiourea] | 96.4 ± 7.7 | 118 | 94.1 ± 19 | 97.4 | 64.8 ± 14 | 107 | 129 ± 35 | 108 ± 35 | 130 ± 8 |
| Cc1ccc(Cl)c(Nc2ccccc2C(=O)[O-])c1Cl.[Na+] [Meclofenamate Sodium] | 111 ± 10 | 158 | 100 ± 5.1 | 103 | 122 ± 5 | 121 | 92.1 ± 4.6 | 97.8 ± 9.9 | 144 ± 2.2 |
| N.N.[Cl][Pt+2][Cl] [Cisplatin] | 114 ± 0.99 | 124 | 64 ± 66 | 119 | 66.6 ± 27 | 117 | 99.9 ± 11 | 117 ± 18 | 133 ± 14 |
| O=c1[nH]c(=O)n(C2CC(O)C(CO)O2)cc1C(F)(F)F (stereo unspecified) [Triflurdine (Viroptic)] | 123 ± 1.4 | 132 | 137 ± 70 | 111 | 147 ± 24 | 97.1 | 116 ± 1.5 | 87.8 ± 36 | 132 ± 15 |
| Nc1ccc(S(=O)(=O)Nc2ccccn2)cc1 [Sulfapyridine] | 111.2 ± 0.17 | 131 | 101 ± 2.1 | 92.6 | 138 ± 15 | 147 | 113 ± 19 | 100 ± 0.64 | 120 ± 12 |
| COc1cc(OC)c(C=CS(=O)(=O)Cc2ccc(OC)c(NCC(=O)[O-])c2)c(OC)c1.[Na+] | 126.6 ± 0.39 | 111 | 112 ± 11 | 99.6 | 40.1 ± 4.7 | 115 | 117 ± 20 | 73.9 ± 14 | 112 ± 16 |
| COc1cc2nc(N3CCN(C(=O)c4ccco4)CC3)nc(N)c2cc1OC.Cl [Prazosin HCl] | 152 ± 2.9 | 129 | 36.9 ± 1.6 | 131 | 108 ± 16 | 156 | 140 ± 7.2 | 52.5 ± 4.7 | 114 ± 1.7 |
| CN(C)C(=O)NC1CCC(CCN2CCN(c3cccc(Cl)c3Cl)CC2)CC1 (stereo unspecified) [Cariprazine] | 122 ± 28 | 72.1 | 43.9 ± 2.2 | 67.7 | 53.4 ± 11 | 89.7 | 38.5 ± 6 | 119 ± 8 | 118.6 ± 0.35 |
| CNCC(O)C(O)C(O)C(O)CO.Cc1c(Nc2ncccc2C(=O)O)cccc1C(F)(F)F [Flunixin Meglumin] | 135 ± 49 | 120 | 141 ± 44 | 103 | 133 ± 14 | 105 | 77.6 ± 16 | 130 ± 17 | 107 ± 2.9 |
| Cc1c(OCC(F)(F)F)ccnc1CS(=O)c1nc2ccccc2[nH]1 (stereo unspecified) [Dexlansoprazole] | 188 ± 46 | 149 | 94.9 ± 51 | 134 | 188 ± 57 | 170 | 143 ± 8.5 | 173 ± 16 | 186 ± 9.4 |
